Measured values as given in PubChem BioAssay (NCI).
Several values for one entry are separate records, joined by “and”; a condition that tells them apart may be missing. Equal entries are not always repeated. Compounds without any hit were thinned out: in the full panel of roughly 83,000, 20% have a hit.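 Step 1: grow cells in 96-well plates. Step 2: add test compound at a single concentration. Step 3: incubate 48 h. Step 4: record percent growth.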 Activity calls are given as the source filed them. Rule for the calls: active = growth percent below 10; inactive = the rest.

tested on: NCI-H460 lung; assay: NCI-60 one-dose screen, 48 h (100 = growth as untreated, 0 = no growth, -100 = all killed); conditions: 10 µM unless noted

Row | SMILES | growth
1 | COc1ccc(C/C(C)=C(/c2ccc(OCCN3CCCC3)cc2)c2ccc(OC(=O)NCc3ccccc3)cc2)cc1 | 63.8% (inactive)
2 | CCN(CC)CCOc1ccc(/C(=C(\Cl)c2ccccc2)c2ccccc2)cc1 | 5.92% (active)
3 | Cc1ccc(/C=C2\COc3ccc(O)c(O)c3C2=O)cc1 | 8.32% (active)
4 | COc1ccc2c(c1)oc1c(C)c3c(c(C)c12)C(=O)N(Nc1ccccc1)C3=O | 98.9% (inactive)
5 | CCC(=C(c1ccc(OCCCN(C)C)cc1)c1ccc(OCCCN(C)C)cc1)c1ccc(Cl)cc1 | -71.1% (active)
6 | CCOC(=O)c1c(-c2ccc(C)cc2)c(C#N)c(=O)n(-c2cccc(C(F)(F)F)c2)c1N | 104% (inactive)
7 | S=c1nc(CS)[nH]c2ccccc12 | 100% (inactive)
8 | O=C(N/N=C/c1ccc(O)cc1O)c1cccc(Nc2ccnc(C(F)(F)F)c2)c1 | 22.2% (inactive)
9 | CCN(CC)CCCN1C(=O)c2c(c(C)c3c(oc4cc(OC)ccc43)c2C)C1=O | 92.6% (inactive)
10 | Cc1ccc(NC(=O)c2ccc(CN3CCN(C)CC3)cc2)cc1Nc1nccc(-c2cccnc2)n1 | 96.8% (inactive) and 83.9% (inactive)
11 | COc1cc(/C=C2/C=C(c3ccc(C(C)(C)C)cc3)N(CCc3ccc(S(N)(=O)=O)cc3)C2=O)cc(OC)c1OC | 35.6% (inactive)
12 | O=c1c(/C=C/c2ccco2)nnc2sc(Nc3ccc(Cl)cc3)nn12 | 101% (inactive)
13 | Nc1[nH]nc(Nc2ccccc2)c1-c1nc2ccccc2s1 | 5.94% (active)
14 | CCCCCCCCn1ccc2cc(NC(=O)CN3CCN(c4nc(C)cc(N5CCCCC5)n4)CC3)ccc21 | 93.7% (inactive)
15 | CC/C(=C(/c1ccc(O)cc1)c1ccc(OCCN2CCCCCC2)cc1)c1ccc(Cl)cc1 | 46% (inactive)
16 | C=C(C)[C@@H]1CC[C@]2(C(=O)N3CCN(C)CC3)CC[C@]3(C)[C@H](CC[C@@H]4[C@@]5(C)CC(CCCNC(C)=O)(CCCNC(C)=O)[C@H](OC(C)=O)C(C)(C)[C@@H]5CC[C@]43C)[C@@H]12 | 99.5% (inactive)
17 | CCN(c1cc(-c2ccc(CN3CCC(/C=C/S(=O)(=O)c4ccccc4)CC3)cc2)cc(C(=O)NCc2c(C)cc(C)[nH]c2=O)c1C)C1CCOCC1 | 83.8% (inactive)
18 | Nc1nc(N)c2c(n1)NC(c1ccc(Cl)cc1)CC(c1cccc(Nc3ccncc3)c1)=N2 (stereo not drawn) | 23.2% (inactive)
19 | C=C(c1ccc(C(=O)O)cc1)c1cc2c(cc1C)C(C)(C)CCC2(C)C | 83.4% (inactive) and 79% (inactive)

Row | SMILES | growth
20 | O=C1OCC2=C1C(c1cccc([N+](=O)[O-])c1)c1cc3c(cc1N2CCO)CCC3 (stereo not drawn) | 3.63% (active)
21 | CCN(CC)/C([O-])=c1\cccc\c1=C1\N=C(c2ccccc2)N=C1[n+]1ccc(-c2ccccc2)cc1 | 103% (inactive)
22 | Cc1nc(-n2[nH]c(=O)ccc2=O)sc1N=Nc1ccccc1 | 102% (inactive)
23 | Cc1ccc(-c2nc3nc(-c4ccccc4)nc(N4CCCNCC4)c3o2)cc1 | -57.7% (active)
24 | O=C([C@H]1C[C@H]1c1ccc(S(F)(F)(F)(F)F)cc1)N1CCN(c2cc(Cl)ccc2C(F)(F)F)CC1 | 95.6% (inactive)
25 | OB(O)c1ccsc1-c1nc2ccc3[nH]ncc3c2c2c1CCCC2 | 38.9% (inactive)
26 | CC[C@]12CN3CCc4c([nH]c5ccccc45)[C@@](C(=O)OC)(c4cc5c(cc4OC)N(C)[C@H]4[C@@](O)(C(=O)OC)[C@H](OC(C)=O)[C@]6(CC)C=CCN7CC[C@]54[C@@H]76)CC(C3)[C@H]1O2 (stereo partly drawn) | -27.3% (active)
27 | COC(=O)N/N=C/c1c[n+]([O-])c2ccccc2[n+]1[O-] | 105% (inactive)
28 | Cn1ccnc1CN1CCSC(C(=O)Nc2ccccc2)C1 (stereo not drawn) | 94.8% (inactive)
29 | CCNC(=O)Oc1ccc(/C(=C(/C)Cc2ccc(OC)cc2)c2ccc(OCCN(CC)CC)cc2)cc1 | 13.5% (inactive)
30 | Cc1ccc(-c2nc(C#N)c(S(=O)(=O)N(C)C)o2)cc1 | 110% (inactive)
31 | COCCn1cc(-c2nc(-c3cn(CCOC)c4ncccc34)cs2)c2ccccc21 | 56.6% (inactive)
32 | Nc1nc2ccccc2c2c(=O)c3ccc(Cl)cc3sc12 | 72.7% (inactive)
33 | CC[C@]1(O)CC2CN(CCc3c([nH]c4ccccc34)C(C(=O)OC)(c3cc4c(cc3OC)N(C=O)[C@H]3[C@@](O)(C(=O)OC)[C@H](OC(C)=O)[C@]5(CC)[C@@H]6C[C@@H]6CN6CC[C@]43[C@@H]65)C2)C1 (stereo partly drawn) | 3.37% (active)
34 | CN1CCN(CCCN2c3ccccc3Sc3ccc(Cl)cc32)CC1 | 93.4% (inactive) and 96.9% (inactive)
35 | Nc1ncc(-c2ccc3ncnc(N4CCc5ccc(Cl)cc54)c3c2)cc1C(F)(F)F | 18.1% (inactive)
36 | CC(C)(C)c1cc(NC(=O)Nc2ccc(-c3cn4c(n3)sc3cc(OCCN5CCOCC5)ccc34)cc2)no1 | -10.7% (active) and 10.4% (inactive)
37 | CC1(Cc2ccccc2)CC2=C(C(=O)O1)C(c1ccccc1)NC(=O)N2 (stereo not drawn) | 110% (inactive)
38 | COc1cc(C=O)ccc1Oc1ccc([N+](=O)[O-])cc1[N+](=O)[O-] | 104% (inactive)
